Measurements taken from article PMC4336329 (PLoS ONE, 2015).
The whole screen tested about 310,000 compounds, of which about 2,200 (0.71%) showed an effect of 50% or more. Effects have a minus sign here. The sample holds strong results, similar compounds and a random draw of the others, so the mix is not that of the screen.

Target: human ether-à-go-go-related gene (hERG) potassium channel (human, UniProt Q12809)
Assay: primary screen, population patch clamp on CHO cells stably expressing hERG; higher = less effect of the substance

Sequence of human ether-à-go-go-related gene (hERG) potassium channel (Q12809 whole entry, looked up): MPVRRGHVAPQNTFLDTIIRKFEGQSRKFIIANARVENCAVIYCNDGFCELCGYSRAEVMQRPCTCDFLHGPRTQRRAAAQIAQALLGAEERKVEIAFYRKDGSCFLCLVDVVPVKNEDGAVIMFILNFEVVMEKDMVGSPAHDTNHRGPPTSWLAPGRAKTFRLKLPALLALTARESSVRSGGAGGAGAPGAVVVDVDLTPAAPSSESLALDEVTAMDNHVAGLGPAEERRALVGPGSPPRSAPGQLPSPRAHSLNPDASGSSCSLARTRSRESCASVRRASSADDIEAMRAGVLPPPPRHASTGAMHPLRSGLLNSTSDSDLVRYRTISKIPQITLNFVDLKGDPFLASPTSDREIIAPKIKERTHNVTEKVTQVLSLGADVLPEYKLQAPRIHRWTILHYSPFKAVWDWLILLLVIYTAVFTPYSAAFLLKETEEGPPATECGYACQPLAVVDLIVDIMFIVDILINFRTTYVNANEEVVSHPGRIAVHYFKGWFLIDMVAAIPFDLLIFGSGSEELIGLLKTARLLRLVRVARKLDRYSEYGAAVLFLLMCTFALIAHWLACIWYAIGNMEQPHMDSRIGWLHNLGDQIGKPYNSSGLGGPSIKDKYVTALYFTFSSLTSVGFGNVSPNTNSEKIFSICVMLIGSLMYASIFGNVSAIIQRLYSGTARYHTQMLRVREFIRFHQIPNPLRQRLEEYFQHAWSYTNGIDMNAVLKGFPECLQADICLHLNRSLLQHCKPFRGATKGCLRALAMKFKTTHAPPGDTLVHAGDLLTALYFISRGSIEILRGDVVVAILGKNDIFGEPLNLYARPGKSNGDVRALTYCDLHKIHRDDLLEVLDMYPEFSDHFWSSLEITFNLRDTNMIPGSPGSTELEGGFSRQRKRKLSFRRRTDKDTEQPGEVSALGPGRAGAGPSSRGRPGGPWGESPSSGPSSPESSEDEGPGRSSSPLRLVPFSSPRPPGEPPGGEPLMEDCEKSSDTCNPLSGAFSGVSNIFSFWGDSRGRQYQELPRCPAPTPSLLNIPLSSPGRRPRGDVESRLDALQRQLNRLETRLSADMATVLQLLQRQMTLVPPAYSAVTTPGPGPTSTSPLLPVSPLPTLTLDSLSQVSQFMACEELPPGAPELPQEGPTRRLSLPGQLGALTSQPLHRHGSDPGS

| SMILES | hERG current change (%, negative = inhibition) at 1uM |
| --- | --- |
| COc1cccc(NC(=O)CCNC(=O)C2CCN(S(=O)(=O)c3ccc(F)cc3)CC2)c1 | 14.9% |
| Br.CCOC(=O)c1c(CSC(=N)N)n(C)c2cc(Br)c(OC(C)=O)cc12 | -36.7% |
| CNc1sc(C(=O)c2ccc(F)cc2)c(N)c1-c1nc2ccccc2s1 | 5.15% |
| CCn1c(SCC(=O)Nc2ccccc2)nc2nc3c(cc2c1=O)COC(C)(C)C3 | -12.4% |
| CC(C)Cn1c(SCC(=O)N2CCN(C(=O)c3ccco3)CC2)nc2ccccc2c1=O | -42.9% |
| COc1ccc(NC(=O)CN2CCCCCC2)cc1OC | 7.92% |
| Cc1csc(NC(=O)C2=NN(c3ccccc3)C(=O)CC2)n1 | 9.03% |
| COc1cccc2cc(C(=O)C3=C(O)C(=O)N(Cc4ccco4)C3c3cccnc3)oc12 (stereo not drawn) | -5.76% |
| O=C1CCCc2c1nn(-c1ccccc1)[n+]2[O-] | 6.47% |
| COc1ccc(CCNC(=O)COC(=O)/C=C/c2cccs2)cc1OC | 11.7% |
| Cc1cc(OCCN2CCCC2)ccc1[N+](=O)[O-].O=C(O)C(=O)O | 7.94% |
| Cc1ccc(Cn2c(SCCN3CCCCC3)nc3c2c(=O)[nH]c(=O)n3C)cc1 | -77.5% |
| Cc1c(C(=O)N2CCN(c3ncccn3)CC2)oc2ccc(Cl)cc12 | 2.57% |
| CCn1cnc2cc(NCc3nc4ccccc4n3Cc3ccccc3)ccc21 | -15.2% |
| N#Cc1ccc(CN2CCN(C(=O)c3cccc(S(=O)(=O)N4CCCCCC4)c3)CC2)cc1 | -51.3% |
| CCCCc1ccc(-c2nc(NC(=O)C3C4CCC(O4)C3C(=O)O)sc2C)cc1 (stereo not drawn) | 11.9% |
| CCOC(=O)c1[nH]c2ccc(OC)cc2c1NC(=O)CCN1CCN(Cc2ccccc2)CC1 | -36% |
| COc1ccc(NC(=O)NCCCN2CCN(c3cc(C)ccc3C)CC2)cc1 | -80.4% |
| O=C(/C=C/c1cccc(F)c1)N1CCN(c2ccccn2)CC1 | -68.4% |
| Cc1ccc(-n2ncc3c2CCCC3NC(=O)c2ccoc2)cc1C (stereo not drawn) | -78.5% |

| SMILES | hERG current change (%, negative = inhibition) at 1uM |
| --- | --- |
| CCc1ccc(-c2nc(CN3CCC(C(=O)NCc4ccccc4OC)CC3)c(C)o2)cc1 | -13.1% |
| CC[n+]1c(/C=C/C=C/N(C(C)=O)c2ccccc2)sc2ccccc21.[I-] | -52.2% |
| C=CCNc1cccc(Br)c1 | 12.5% |
| CCN(CCn1cccn1)C(=O)CC1C(=O)NCCN1Cc1ccc(OC)c(OC)c1 (stereo not drawn) | 2.76% |
| Cc1ccc(S(=O)(=O)N2CCCCC2)cc1NC(=O)COC(=O)Cc1c(F)cccc1Cl | 14.5% |
| Cl.OC(c1ccccc1)(c1ccccc1)C1CN2CCC1CC2 (stereo not drawn) | -1.7% |
| CCCCCCCN1CCC(=O)N([C@H](CO)c2ccccc2)CC1 | -25.8% |
| O=C(CCn1c(=O)sc2ccccc21)Nc1ccon1 | 4.85% |
| COc1ccc(S(=O)(=O)NCC(c2cccnc2)N2CCN(c3ccccc3)CC2)cc1C (stereo not drawn) | -1.72% |
| CSCCC(NC(=O)c1ccc(Cl)cc1)C(=O)OCC(=O)Nc1ccc(C#N)cc1 (stereo not drawn) | -1.39% |
| Cc1ccc(C)c(NC(=S)NCCSc2ccc(Cl)cc2)c1 | 11.9% |
| O=C(c1ccco1)N1CCN(C(=O)C2CC(c3ccc(F)cc3)=NO2)CC1 (stereo not drawn) | -59.7% |
| CCCNS(=O)(=O)c1cc(Br)cc2c1N(C(=O)CC)CC2 | 4.42% |
| COc1ccc(/C=C(/NC(=O)c2ccc(C)cc2)C(=O)NCc2ccncc2)cc1 | -21.3% |
| CC1(c2ccc(OC(F)F)cc2)NC(=O)N(CC(=O)Nc2ccc(F)cc2)C1=O (stereo not drawn) | -15.6% |
| O=C(CN1CCC(n2nnc3ccccc32)CC1)NCc1cccs1 | -47.3% |
| O=C(CCC1CCN(C(=O)c2ccccc2Cl)CC1)NCc1ccc(F)cc1 | 4.08% |
| COc1ccc(C[C@H]2CN3C(=NC[C@@H]3C(C)C)N2C[C@H](C)NC(=O)c2ccc(C)c(Br)c2)cc1 | -41.9% |
| CCOC(=O)c1c(CN2CCCCC2)n(C)c2cc(Br)c(O)cc12 | -68.8% |
| Cl.Clc1ccc(CN2C3=NCCCN3c3ccccc32)cc1Cl | -51.4% |

| SMILES | hERG current change (%, negative = inhibition) at 1uM |
| --- | --- |
| CCCCCCCNC(=O)C1(CC2CC(c3ccc(Cl)cc3)=NO2)CCN(C(=O)CCCCCBr)CC1 (stereo not drawn) | -52.1% |
| CC1CCCCN1CCNC(=O)CCc1nnc2n(Cc3ccccc3)c(=O)c3ccccc3n12 (stereo not drawn) | -8.67% |
| Cc1occc1C(=O)NC1CCCN(Cc2ccc(CC(C)C)cc2)C1 (stereo not drawn) | 6.64% |
| Cc1cc2cc3c(cc2nc1SCC(=O)N1c2ccccc2CC1C)OCO3 (stereo not drawn) | 5.76% |
| Cn1c(=O)[nH]c(=O)c2c1nc(SCCN1CCCCC1)n2CCCc1ccccc1 | -57.3% |
| COc1ccccc1C(=O)NC1CCN(C(=O)Nc2ccc(C)cc2)CC1 | 10.5% |
| N=c1c(C(=O)NCc2ccccc2)cc2c(=O)n3ccccc3nc2n1CCCN1CCOCC1 | -80.7% |
| COc1ccc(Nc2nc(N3CCCC3)c3ccccc3n2)cc1.Cl | -15% |
| O=C(O)C(=O)O.O=[N+]([O-])c1cccc(OCCN2CCC(Cc3ccccc3)CC2)c1 | -23.6% |
| COc1ccccc1-c1nnc(SCC(=O)NC2CCS(=O)(=O)C2)n1CCc1ccccc1 (stereo not drawn) | 11.2% |
| COc1ccc(S(=O)(=O)N2CCC(Nc3ccccc3Cl)CC2)cc1 | 28.1% |
| c1cc2c3c(cccc3c1)C(N1CCCCC1)=N2 | -44.8% |
| Cc1cccc(NC(=O)c2cc(NC(=O)c3ccccc3)ccc2N2CCCCC2)c1 | 3.79% |
| Cc1cccc(CSc2ccc3nnc(-c4cccnc4)n3n2)c1 | -16% |
| Cc1ccc(Cl)cc1N1CCN(C(=O)c2cc3c(=O)[nH]c4ccccc4c3n2C)CC1 | 10.4% |
| S=c1[nH]nc(-c2ccc(Cl)cc2)n1-c1ccc2c(c1)OCCO2 | 7.4% |
| Cc1ccc(C)c(-n2c(-c3cccnc3)n[nH]c2=S)c1 | 18.2% |
| COc1ccccc1N1CCN(CC(O)COCc2cccs2)CC1.Cl (stereo not drawn) | 0.795% |
| COc1ccc(OCC(O)CN2CCN(CC(O)COc3ccc(OC)cc3)CC2)cc1 (stereo not drawn) | 3.29% |
| COc1ccc2oc(=N)c(-c3nnc4n3CCCCC4)cc2c1 | 1.02% |
